From PubChem BioAssay
A selection: hits, their analogues and other compounds. The true share with any hit is near 7.4%.
SMN2 splice enh: enhancers of SMN2 splice variant expression; HEK293 SMN2-luciferase splicing reporter, luminescence, 30-36 h; Potency, µM (series often up to 46.1 µM), inactives show at the highest dose activity change, positive = activation, actives largely listed as activators; hit rate 2.8% among 210,000; AID 1458; also: % of control where 0% means no effect; nearly all actives have a fitted effect of over 55% in size
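HEK293 cells carry an SMN2 minigene-luciferase reporter in which exon 7 inclusion puts luciferase in frame. Cells were seeded at 2000 cells/well, attached for 10-12 hours, then exposed to compounds for 30-36 hours at 37C before ONE-Glo luminescence.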
Rab9 promoter act: activators of Rab9 promoter. hit rate 2.8% among 320,000. AID 485297. Potency, µM (doses to about 9.22 µM), for inactives: at the top dose activation, negative = inhibition, hits mostly activators. Huh7 Rab9 promoter-luciferase reporter, luminescence, 24 h; also: % of control where 0% means no effect; nearly all actives have a fitted effect of over 60% in size
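Using Huh7 cells stably transfected with Rab9 promoter–luciferase, compounds were incubated 24 h at 37 °C, 5% CO2; luciferase luminescence was read 10 min after reagent addition.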
FLuc counter: firefly luciferase modulation, counter-screen for miR-21 project; P08659; purified FLuc, Km substrates, luminescence inhibition; Potency, µM (highest dose often 57.5 µM), without a hit: top-dose activity change, negative = inhibition, actives largely listed as inhibitors; hit rate 6.9% among 360,000; AID 588342;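 also: plate controls were vehicle for no effect and reference inhibitor for full effect; nearly all actives have a fitted effect of over 55% in size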
Target sequence (P08659 whole entry, looked up): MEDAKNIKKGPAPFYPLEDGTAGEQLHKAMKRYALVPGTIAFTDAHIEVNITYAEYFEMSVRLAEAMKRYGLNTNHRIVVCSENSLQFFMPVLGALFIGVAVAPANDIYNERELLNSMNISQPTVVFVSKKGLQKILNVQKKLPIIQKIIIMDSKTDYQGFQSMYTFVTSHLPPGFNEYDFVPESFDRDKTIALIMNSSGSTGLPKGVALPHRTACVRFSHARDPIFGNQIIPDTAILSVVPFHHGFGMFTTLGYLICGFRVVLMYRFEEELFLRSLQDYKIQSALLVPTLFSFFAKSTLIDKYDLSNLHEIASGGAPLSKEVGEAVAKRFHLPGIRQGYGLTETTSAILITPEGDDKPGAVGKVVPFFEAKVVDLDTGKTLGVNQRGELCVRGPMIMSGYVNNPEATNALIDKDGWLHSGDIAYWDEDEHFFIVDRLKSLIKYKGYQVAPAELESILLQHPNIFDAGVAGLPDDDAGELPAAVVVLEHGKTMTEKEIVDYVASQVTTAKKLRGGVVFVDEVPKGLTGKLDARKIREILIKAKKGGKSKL
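Purified P. pyralis luciferase, 10 nM final, with Km-level 10 uM D-luciferin and 10 uM ATP in 50 mM Tris acetate pH 7.5, 10 mM Mg acetate, 0.01% Tween-20, 0.05% BSA; 6-point qHTS titration about 60 µM downward; luminescence read.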
NPC1 promoter act: activators of NPC1 promoter. Huh7 NPC1 promoter luciferase reporter, 24 h. Potency, µM (doses to about 9.22 µM), for the others: top-dose activation, hits mostly activators. hit rate 2.4% among 320,000. AID 485313; also: % of control where 0% means no effect; nearly all actives have a fitted effect of over 60% in size
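Stable NPC1-promoter luciferase Huh7 line; cpd (DMSO) 24 h, 37 °C, 5% CO2; Amplite luciferase reagent 10 min RT; luminescence readout. qHTS format.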
ELG1 genotox: genotoxicity induction in ELG1-luciferase HEK293T cells. HEK293T ELG1-luciferase reporter, luminescence, 16 h. Potency, µM (top dose mostly 46 µM), for inactives: at the top dose activity change, positive = activation, most hits filed as activators. hit rate 1.3% among 330,000. AID 504466; also: % of control where 0% means no effect; nearly all actives have a fitted effect of over 60% in size
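Quantitative HTS format in 1536-well plates. HEK293T ELG1-luciferase reporter cells receive test compound and are incubated 16 hr at 37 °C, 5% CO2; ONE-Glo added, 30 min room temperature, then luminescence read.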
Starred values were filed as active, the others as inactive; ? = inconclusive; nt = no result given; [ ] = dose if it differs, or a comment. Calls follow the shape of the dose curve; as a rule, active = well fitted curve in the direction sought with a large enough effect; inconclusive = small, poorly fitted or top-dose-only effect, or another doubt; inactive = no such curve, though single readings can be large; an effect the other way counts as inactive or inconclusive. Potency is read from the fitted curve at half-maximal effect.

SMILES	SMN2 splice enh	Rab9 promoter act	FLuc counter	NPC1 promoter act	ELG1 genotox
COc1ccc(/C=C/C(=O)Nc2cccc(C(C)=O)c2)cc1	11.2µM*	?	0.953µM*	?	8.2%
CC[C@H](C(=O)[C@H](C)[C@H](O)[C@H](C)CCc1ccc(C)c(O)c1C(=O)O)[C@H]1O[C@](CC)([C@@H]2CC[C@@](O)(CC)[C@H](C)O2)C[C@H]1C	-22.8%[20.6 µM]	nt	nt	nt	nt
CSc1ccccc1OCc1cc(C(=O)NCc2ccc(C)s2)no1	nt	20.5%	?	19.6%	1.8%
CCCCn1c(O)c(/C=C/C=C/C=Nc2ccccc2)sc1=S	-57.2%	1.0%	10.7µM*	-13.2%	4.9%
COc1ccc(OC)c(NC(=O)c2nc(SCc3ccccc3F)ncc2Cl)c1	5.6%	nt	-1.3%	nt	nt
CCn1c(=NC(=O)c2ccc(S(=O)(=O)N3CCCCC3)cc2)sc2cccc(OC)c21	?	nt	1.7%	nt	nt
CCc1ccc(NC(=O)CCc2c(C)nn(-c3ccc(N4CCOCC4)nn3)c2C)cc1	nt	13.6%	?	20.8%	5.0%
COc1ccc(N2CCN(c3cnc4ccccc4n3)CC2)cc1	?	?	13.5µM*	?	?
COc1ccc(-c2csc3ncnc(Nc4ccc(OC)cc4OC)c23)cc1	nt	nt	-0.4%	nt	nt
CCOC(=O)c1csc(N)n1	nt	2.82µM*	0.849µM*	?	?
CCCN1C(=O)c2cccc3c(N4CCCCC4)ccc(c23)C1=O	6.0%[1.84 µM]	?	10.7µM*	19.5%	?
COc1ccc(-c2cc3ccc(O)c(CN4CCOCC4)c3oc2=O)cc1OC	nt	nt	-2.3%	nt	nt
CC1CCCCC1NC(=O)/C=C/c1nc2ccccc2s1 (stereo not drawn)	46.6%	4.4%	?	27.2%	3.4%
CC(C)(C)C1CCC(=NNC(=O)C2COc3ccccc3O2)CC1 (stereo not drawn)	nt	2.1%	2.1%	1.3%	3.3%
CC1CCN(CCc2nc3cc(NC(=O)Nc4ccccc4)ccc3n2C)CC1	22.6%	?	16.9µM*	?	?
Cc1nnc(SCC(=O)Nc2ccc(N3CCOCC3)cc2)n1Cc1ccccc1	nt	-0.5%	nt	0.5%	1.9%
COc1ccc(-c2cnc(-c3cccnc3)o2)cc1	11.2µM*	nt	nt	nt	nt
CCOC(=O)N1CCN(C(=S)NC(=O)/C=C/c2ccc(C)cc2)CC1	nt	-1.2%	13.5µM*	-4.5%	0.5%
CC(C)Cc1nnc(NC(=O)CC(=O)Nc2ccccc2C(=O)O)s1	-10.5%	7.0%	15.1µM*	11.6%	7.8%
COc1cc2ncc(-c3ccccc3)nc2cc1OC	28.2µM*	nt	nt	nt	nt
CCc1cc2c(SCC(=O)c3ccccc3)ncnc2s1	8.91µM*	1.5%	?	19.5%	?
CCOc1ccccc1CNC(=O)CCC(=O)N1CCSc2ccccc21	nt	nt	-8.5%	nt	nt
Cc1cc(C)c(C#N)c(SCC(=O)Nc2ccccc2C(N)=O)n1	12.6µM*	1.26µM*	12µM*	2µM*	?
Cc1[nH]n(-c2ccccc2)c(=O)c1/C=N/NC(=O)c1cccc([N+](=O)[O-])c1	-70.4%	-14.3%	8.49µM*	-20.2%	-4.8%
CCCCn1c(N)c(N(CCC(C)C)C(=O)c2[nH]c(C)c(C(=O)OCC)c2C)c(=O)[nH]c1=O	nt	0.6%	0.2%	-0.7%	-1.7%
SMILES	SMN2 splice enh	Rab9 promoter act	FLuc counter	NPC1 promoter act	ELG1 genotox
Cc1ccnc(Nc2nc(-c3ccc(O)c(O)c3)cs2)c1	nt	-4.4%	6.01µM*	?	5.8µM*
COc1ccc2oc(-c3ccc(C)c(NC(=O)c4ccc(N5CCOCC5)c([N+](=O)[O-])c4)c3)nc2c1	4.1%	3.8%	6.01µM*	16.1%	?
Cc1ccc(C(=O)NCCNC(=O)COc2ccccc2Cl)cn1	nt	-2.3%	-2.1%	0.4%	-0.6%
CCC(C)NC(=O)c1cc(-c2ccc3c(c2)OCO3)on1 (stereo not drawn)	nt	0.447µM*	3.38µM*	0.891µM*	?
CC(C)=CCN1CCN(Cc2cnc(C)s2)CC1CCO (stereo not drawn)	nt	0.794µM*	6.75µM*	1.58µM*	?
O=C(O)CCSc1nnc(-c2ccc(Cl)cc2Cl)o1	-30.2%	nt	0.849µM*	nt	nt
O=c1c2[nH]c3ccccc3c2ncn1CCC1=CCCCC1	23.5%	?	1.2%	2.51µM*	11.6%
